The whole screen tested about 290,000 compounds, of which about 27,000 (9.3%) were called active. What follows is part of a selection rich in actives, with near analogues and random picks from the rest. Values without a mark were called inactive. No stated cut-off is given here; in the data, active means inhibition mostly above about 28% (no sharp cut-off); inactive means mostly below about 43%.

The test is described as follows: A qHTS for Small Molecule Inhibitors of Shiga Toxin. Further: 0% is about no effect. As to conditions: Vero cells, Shiga toxin protein synthesis inhibition reporter; at 38.7 µM, stronger effect = higher value.
For the compound `CCOC(=O)[C@@H]1[C@H]2COc3cc(OC)ccc3[C@@H]2N2C(=O)N(c3cccc(C)c3)C(=O)[C@@]12C`, the inhibition is -1.2%.

As to `CC1CCN(C(=O)c2ccccc2NC(=O)Cc2ccccc2)CC1`, the inhibition was 13.5%.

For `CC(C)c1ccc(NC(=S)NNc2ccc(Cl)c(C(=O)O)c2)cc1`, the inhibition was 52%.

Regarding `COC(=O)c1cccc(NS(C)(=O)=O)c1`, the inhibition is 7.52%.

For `Cc1cccc(C(=O)Nc2ccc(C(=O)/C=C/c3cccs3)cc2)c1`, the inhibition is 99.7% (active).

Consider `O=C1CSc2ccc(S(=O)(=O)NCc3ccccc3)cc2N1`, for which the inhibition is -7.81%.

As to `CN(C)CCCn1c(=O)n(Cc2ccccc2)c(=O)c2c3c(sc21)CCCCC3`, the inhibition is -7.1%.

Turning to `CC(=O)c1ccc(N2CCN(S(=O)(=O)c3c(C)[nH]c(=O)[nH]c3=O)CC2)cc1`, the inhibition is 16.6%.

Turning to `CN(C)/C=C(\C=[N+](C)C)c1[nH]ncc1[N+](=O)[O-]`, the inhibition was -4.31%.

Take `COCCCN1C(=O)c2ccc(C(=O)OCC(=O)NCc3ccccc3OC)cc2C1=O`: the inhibition was 9.09%.

Take `Cc1cccc(CSc2nnc(C)c(=O)n2N)c1`: the inhibition was -13%.

For the compound `Nc1nc(SCC(=O)Nc2cc(C(F)(F)F)ccc2Cl)[nH]c(=O)c1NC(=O)c1ccco1`, the inhibition was -1.11%.

For `Cc1ccc(NC(=O)NC(=O)CSc2nnc(-c3ccc(OC(F)F)cc3)n2N)c(C)c1`, the inhibition was 12.9%.

For `COc1ccc(S(=O)(=O)N(C)C)cc1NC(=O)CSc1ncccn1`, the inhibition is -6.2%.

Take `CN1CCN(S(=O)(=O)c2ccc(NC(=O)c3ccco3)cc2)CC1`: the inhibition is 47.4%.

Turning to `O=[N+]([O-])c1cccc(/C([O-])=C(/C(=S)Nc2ccccc2F)[n+]2ccccc2)c1`, the inhibition was 83.4% (active).

For `CN1/C(=C\C(=O)c2cccnc2Cl)C(C)(C)c2ccccc21`, the inhibition is -10.8% (active).

For `Cc1ccc(C(=O)Nc2ccc3c(c2)OCO3)cc1S(=O)(=O)N1CCCCC1`, the inhibition was 43.9%.

`O=C(c1ccco1)N1CCN(Cc2cccc(C(F)(F)F)c2)CC1`: the inhibition is -13.9%.

Turning to `CC(Sc1cccc[n+]1[O-])C(=O)Nc1cccc(S(=O)(=O)N2CCOCC2)c1` (stereo unspecified), the inhibition was -6.74%.

`Cc1ccc(C(=O)NCCNS(=O)(=O)c2ccccc2)cc1`: the inhibition was 1.8%.

Regarding `CCOC(OCC)OCC`, the inhibition is 11.5%.

Turning to `Cc1cc2nc(SCCN3CCOCC3)[nH]c2cc1C`, the inhibition was 59.3% (active).

Regarding `CCOC(CNC(=O)C1CCN(S(=O)(=O)c2ccc3nc4c(c(C(=O)O)c3c2)CC(C)CC4)CC1)OCC` (stereo unspecified), the inhibition is 16.6%.

For the compound `CN(C)CCCN(C(=O)COc1ccccc1)c1nc2c(Cl)cccc2s1`, the inhibition is -6.79%.

For `COc1ccc(Br)cc1C(=O)NC(=S)Nc1cc(-c2nc3ccccc3[nH]2)ccc1C`, the inhibition is 0% (active).

For the compound `COc1ccc(C(=O)Cc2cnn(-c3ccccc3)c2)c(O)c1`, the inhibition is 104% (active).

Regarding `CCOC(=O)C1CCN(c2ccc(C(=O)O)cc2[N+](=O)[O-])CC1`, the inhibition was -7.98%.

Take `Cc1nc2sc(C(=O)c3ccccc3)c(N)c2c2c1CCCC2`: the inhibition is 18.1% (active).

`O=C(Cc1ccccc1Cl)N1CCOCC1`: the inhibition was -11.4%.

In the case of `CC1=C/C(=N\OS(=O)(=O)c2ccccc2)C=CC1=O`, the inhibition is 67.3% (active).

As to `COC(=O)c1cn(CC(=O)NCc2cccs2)c2ccccc12`, the inhibition is 64.8% (active).

In the case of `CCc1ccc2oc(-c3ccc(N)cc3)nc2c1`, the inhibition is 47.9% (active).

As to `O=C(NCc1cccs1)c1ccc2c(c1)ncn2C1CCCC1`, the inhibition was 38% (active).

As to `CCN1CCN(C(=O)C2CCN(S(=O)(=O)c3cc(Cl)ccc3Cl)CC2)CC1`, the inhibition is -5.92%.

With `N/C(=N\OC(=O)N1c2ccccc2Sc2ccccc21)c1ccc(Br)cc1`, the inhibition was -3.87%.

Take `O=C(N/N=C/c1cccc(OC(=O)c2ccc([N+](=O)[O-])cc2)c1)c1cccnc1`: the inhibition was -3.03%.

Turning to `O=C(CCCCCn1c(=S)[nH]c2ccsc2c1=O)NC1CCCCC1`, the inhibition is -10.2%.

With `CCOC(=O)c1ccccc1NS(=O)(=O)c1c(C)nc2sccn2c1=O`, the inhibition is -9.62%.

Regarding `CC(=O)N1CCN(CC(=O)Nc2ccc(C)c(F)c2)CC1`, the inhibition is -1.77%.

For `Cc1cc(Nc2ccc(C(=O)N3CCCCC3)cc2)c2cccc(C)c2n1`, the inhibition is -5.1%.

Regarding `CCOCCCNC(=O)C(NC(=O)CNC(=O)c1ccccc1)c1ccc(OC)cc1` (stereo unspecified), the inhibition was -6.33%.

On to `NC(=O)c1ccccc1N=Cc1ccc2ccccc2c1`, for which the inhibition is 69.3%.

As to `COc1ccc(Nc2ccc([N+](=O)[O-])cn2)cn1`, the inhibition was 25.8%.

With `COc1cc(OC)c(S(=O)(=O)Nc2ccccc2C(=O)O)cc1S(=O)(=O)Nc1ccccc1C(=O)O`, the inhibition was 7.19%.

`COCCNC(=O)CSc1nc2sccc2c(=O)n1-c1ccccc1`: the inhibition was -4.95%.

As to `O=C(Cn1cnc2ccccc21)N/N=C/c1ccco1`, the inhibition was 15.9%.

In the case of `Cc1ccc(CN(C)Cc2cc(=O)oc3cc(C)c(Cl)cc23)cc1`, the inhibition was 7.75%.

For `CC1(C(=O)NNC(=S)NCC2CCCO2)CC1(Cl)Cl` (stereo unspecified), the inhibition was -2.83%.

`O=C(NC1CC1)c1ccc2c(c1)NC(=O)c1ccccc1S2`: the inhibition was 13.2%.

As to `CCn1nccc1C(=O)Nc1ccc(S(=O)(=O)NC23CC4CC(CC(C4)C2)C3)cc1`, the inhibition is -9.86%.

For `CC(C)CN(CC(C)C)C(=O)CN1c2cccc3cccc(c23)S1(=O)=O`, the inhibition was 2.89%.

For `CC(C)C[C@@H](COc1ccccc1)N1CCN(CC(C)C)CCC1=O`, the inhibition is 6.99%.

Take `Cc1ccc(C2SCC(=O)N2c2ccccc2)cc1` (stereo unspecified): the inhibition was 23.4%.

As for `COc1ccccc1-c1cc(C(=O)NCCCn2ccnc2)no1`, the inhibition is 24.1%.

Turning to `O=C(NCc1ccco1)c1cc2sccc2n1Cc1ccc(F)cc1`, the inhibition is 59.6%.

With `O=C(COc1ccc2c(c1)CCC2)N1CCN(c2ccc(F)cc2)CC1`, the inhibition was -11.3%.

Take `COc1ccc2nc(Nc3nc(-c4cc5ccccc5oc4=O)cs3)sc2c1`: the inhibition is 61.7%.

Consider `CCc1nc2sc(C(=O)O)c(N)c2c2c1CCCC2`, for which the inhibition was -12.9%.

With `CC1Cc2ccccc2N1C(=O)CSc1nc2ccccc2o1` (stereo unspecified), the inhibition was 94.1% (active).

Take `COC(=O)c1ccc(/C=C2/C(=O)Oc3ccccc32)cc1`: the inhibition was -14%.

For orientation: inhibition means the relative decrease from the control value, in per cent.

The values above are taken from PubChem BioAssay AID2315 (National Center for Advancing Translational Sciences (NCATS), 2010).
